# Results published in PubChem BioAssay (Tox21).
# “And” between values parts separate entries of the source, which are not always exact repeats. Equal entries are not always repeated. Values without a mark were called inactive. Results filed as inconclusive are left out. Entries that show only a call come without a potency. Some compounds were tested as several samples or in several runs, with calls that do not always agree. The source made the active and inactive calls. Unless noted, calls follow the shape of the dose curve; as a rule, active = well fitted curve in the direction sought with a large enough effect in the repeat runs; inconclusive = weak or mixed curves; inactive = no such curve, though single readings can be large; an effect the other way counts as inactive or inconclusive.
# Tests used:
# [1] = qHTS assay for small molecule agonists of the p53 signaling pathway (AID 651631; calls by dose curve; also: nearly all actives have a fitted effect of over 15% in size)
# Method in brief: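 We treat p53RE-bla HCT-116 cells with compounds for 16 h at 37 °C, add LiveBLAzer B/G FRET substrate for 2 h at room temperature, and measure fluorescence intensity.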
# [2] = qHTS assay for small molecules that induce genotoxicity in human embryonic kidney cells expressing luciferase-tagged ATAD5 (AID 651632); also: nearly all actives have a fitted effect of over 15% in size
# Method in brief: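 HEK293T cells carrying a luciferase reporter tagged to ATAD5 were exposed to compound or DMSO vehicle for 16 hr at 37C, 5% CO2. Amplite was added, and after 30 min at room temperature luciferase activity was read as a marker of ATAD5 induction.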
# [3] = qHTS assay for small molecule agonists of the p53 signaling pathway - cell viability (AID 651633; calls by dose curve;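 also: p53RE-bla HCT reporter cells with a stable beta-lactamase p53 reporter; series mostly up to about 83 µM; nearly all actives have a fitted effect of over 30% in size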)
# Method in brief: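 Viability counter-read: CellTiter-Glo luminescence (30 min, room temperature) in the same p53RE-bla plates. These plates had been exposed to compounds for 16 h at 37 C.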
# [4] = qHTS assay for small molecules that induce genotoxicity in human embryonic kidney cells expressing luciferase-tagged ATAD5 - cell viability (AID 651634; calls by dose curve; also: nearly all actives have a fitted effect of over 25% in size; also: potency is read from the fitted curve at half-maximal effect)
# Method in brief: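 HEK293T cells expressing luciferase-tagged ATAD5 were exposed to compound or DMSO for 15.5 hr at 37C, 5% CO2. Viability was then read as live-cell protease activity by CellTiter-Fluor fluorescence after 30 min at 37C.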
# [5] = qHTS assay for small molecule disruptors of the mitochondrial membrane potential - cell viability (AID 720634; calls by dose curve;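 also: human HepG2 liver cancer cells; series mostly up to about 83 µM; nearly all actives have a fitted effect of over 20% in size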)
# Method in brief: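 HepG2 cells seeded overnight at 37 C, then exposed to compound or DMSO for 1 hr at 37 C, 5% CO2. m-MPI dye added, then CellTiter-Glo for 30 min at room temperature; viability read as ATP luminescence.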
# [6] = qHTS assay for small molecule disruptors of the mitochondrial membrane potential (AID 720635); also: potency is read from the fitted curve at half-maximal effect
# Method in brief: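 Mitochondrial membrane potential tracked with Mito-MPS dye, red aggregates (ex 540/em 590 nm) against green monomers (ex 490/em 535 nm). Compound treatment 1 hr at 37C, dye 30 min in HepG2.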
# [7] = qHTS assay to test for compound auto fluorescence at 590 nm (red) in HepG2 cells (AID 720674)
# Method in brief: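 Red autofluorescence (Ex/Em 540/590 nm, Rose Bengal sodium equivalents) was measured in HepG2 cells, 2,000 per well in MEM plus 10% FBS, plated overnight at 37 C. Readings were taken 1 hr after adding 23 nL compound or DMSO, at 37 C and 5% CO2.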
# [8] = qHTS assay to test for compound auto fluorescence at 535 nm (green) in HepG2 cells (AID 720675)
# [9] = qHTS assay to test for compound auto fluorescence at 460 nm (blue) in HEK293 cells (AID 720678)
# Method in brief: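 Blue read-out at excitation 405 nm and emission 460 nm follows overnight compound exposure of HEK293 cells at 37C in 5% CO2. Activity is given as auto fluorescence equivalency to triamterene.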
# [10] = qHTS assay to test for compound auto fluorescence at 590 nm (red) in HEK293 cells (AID 720679)
# Method in brief: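 Red channel, Ex/Em 540/590nm; signal expressed as equivalency to Rose Bengal sodium. HEK293, 2,000 cells/well, 10% dialyzed FBS; 23 nL compound pinned after 4-5 hr attachment; overnight 37C/5% CO2 before reading.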
# [11] = qHTS assay to test for compound auto fluorescence at 535 nm (green) in HEK293 cells (AID 720680)
# [12] = qHTS assay to test for compound auto fluorescence at 460 nm (blue) in HEK293 cell free culture (AID 720681)
# Method in brief: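 Blue fluorescence (Ex 405/Em 460 nm, triamterene-equivalent) was read immediately after pin transfer of compound or DMSO into medium (DMEM, 10% FBS) without cells.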
# [13] = qHTS assay to test for compound auto fluorescence at 535 nm (green) in HEK293 cell free culture (AID 720682)
# Method in brief: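 Green-channel intensity (Ex/Em 485/535 nm) was recorded from compound-treated wells containing only DMEM with 10% FBS. Fluorescein provided the equivalency standard.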
# [14] = qHTS assay to test for compound auto fluorescence at 590 nm (red) in HEK293 cell free culture (AID 720683)
# Method in brief: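 Red-channel autofluorescence of compounds in culture medium (DMEM, 10% FBS), no cells, measured at 540/590 nm. Rose Bengal sodium is the reference fluorophore for equivalence.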
# [15] = qHTS assay to test for compound auto fluorescence at 590 nm (red) in HepG2 cell free culture (AID 720684)
# Method in brief: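 Plate contents were MEM with 10% FBS plus test compound or DMSO, no cells. Fluorescence was recorded with 540 nm excitation and 590 nm emission.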
# [16] = qHTS assay to test for compound auto fluorescence at 535 nm (green) in HepG2 cell free culture (AID 720686)
# [17] = target: Glucocorticoid receptor (Homo sapiens) (UniProt P04150); test: qHTS assay to identify small molecule agonists of the glucocorticoid receptor (GR) signaling pathway (AID 720691; active = well fitted activation curve with a large enough effect in the signal ratio in the repeat runs, not every such curve was filed as active; the % refers to the signal ratio)
# Method in brief: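 GR-bla HeLa cells (beta-lactamase reporter under glucocorticoid response element) were plated 4 h at 37 C/5% CO2, given compounds in DMSO, and incubated 18 h at 37 C. LiveBLAzer B/G FRET substrate was added for 2 h at room temperature, then fluorescence intensity read.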
# [18] = qHTS assay to test for compound auto fluorescence at 460 nm (blue) in HepG2 cell free culture (AID 720685)
# Method in brief: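 Compound (23 nL) or DMSO pinned into cell-free MEM with 10% FBS; blue fluorescence read at 405/460 nm excitation/emission, expressed as auto-fluorescence equivalency to triamterene.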
# [19] = qHTS assay to test for compound auto fluorescence at 460 nm (blue) in HepG2 cells (AID 720687)
# Method in brief: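 Blue-channel autofluorescence (Ex/Em 405/460 nm, triamterene-equivalent) was measured after 1 hr compound exposure at 37 C, 5% CO2. Cells were HepG2, plated overnight at 37 C in MEM plus 10% FBS.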
# [20] = target: Glucocorticoid receptor (Homo sapiens) (UniProt P04150); test: qHTS assay to identify small molecule antagonists of the glucocorticoid receptor (GR) signaling pathway (AID 720692; active = well fitted inhibition curve with a large enough effect in the signal ratio in the repeat runs, not every such curve was filed as active; the % refers to the signal ratio)
# Method in brief: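 GR-bla HeLa cells (beta-lactamase reporter under glucocorticoid response element) were pre-plated 4 h at 37 C, treated with compounds plus 5 nM dexamethasone (final) for 18 h, then read by LiveBLAzer B/G FRET fluorescence after 2 h.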
# Sequence of Glucocorticoid receptor (Homo sapiens) (P04150 whole entry, looked up): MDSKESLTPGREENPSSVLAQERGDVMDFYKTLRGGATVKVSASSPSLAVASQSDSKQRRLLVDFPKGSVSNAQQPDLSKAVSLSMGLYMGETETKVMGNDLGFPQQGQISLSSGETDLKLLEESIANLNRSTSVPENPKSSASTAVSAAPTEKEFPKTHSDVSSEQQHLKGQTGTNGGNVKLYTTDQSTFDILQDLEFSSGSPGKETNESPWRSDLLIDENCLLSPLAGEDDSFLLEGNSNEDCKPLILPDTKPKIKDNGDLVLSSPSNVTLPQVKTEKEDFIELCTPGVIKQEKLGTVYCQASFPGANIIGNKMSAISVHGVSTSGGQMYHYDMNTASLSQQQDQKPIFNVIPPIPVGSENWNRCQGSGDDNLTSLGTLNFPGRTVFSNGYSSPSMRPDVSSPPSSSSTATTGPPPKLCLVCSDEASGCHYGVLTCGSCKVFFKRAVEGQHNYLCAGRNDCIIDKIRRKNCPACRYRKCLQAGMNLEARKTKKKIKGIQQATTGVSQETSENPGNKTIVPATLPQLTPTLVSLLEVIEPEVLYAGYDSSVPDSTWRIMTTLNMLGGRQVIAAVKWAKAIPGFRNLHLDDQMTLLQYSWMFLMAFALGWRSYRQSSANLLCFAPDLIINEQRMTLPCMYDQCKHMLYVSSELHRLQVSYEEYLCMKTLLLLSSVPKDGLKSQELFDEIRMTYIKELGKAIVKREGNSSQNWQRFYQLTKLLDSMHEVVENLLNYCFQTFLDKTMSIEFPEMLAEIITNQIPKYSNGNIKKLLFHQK
structure (smiles),measurement,setting,value
CC(C)(C)N,Potency,[1],inactive
same,Potency,[2],inactive
same,Potency,[3],inactive
same,Potency,[4],inactive
same,Potency,[5],inactive
same,Potency,[6],inactive
same,outcome,[7],inactive
same,outcome,[8],inactive
same,Potency,[9],inactive
same,outcome,[10],inactive
same,outcome,[11],inactive
same,Potency,[12],inactive
same,outcome,[13],inactive
same,outcome,[14],inactive
same,outcome,[15],inactive
same,outcome,[16],inactive
same,Potency,[17],inactive
CCc1cnc(C(=O)O)c(C(=O)O)c1,Potency,[1],inactive
same,Potency,[2],inactive
same,Potency,[3],inactive
same,Potency,[4],inactive
same,Potency,[5],inactive
same,Potency,[6],inactive
same,outcome,[7],inactive
same,outcome,[8],inactive
same,Potency,[9],inactive
same,outcome,[10],inactive
same,outcome,[11],inactive
same,Potency,[12],inactive
same,outcome,[13],inactive
same,outcome,[14],inactive
same,outcome,[15],inactive
same,outcome,[18],inactive
same,outcome,[16],inactive
same,outcome,[19],inactive
CC(C)Oc1ccccc1O,Potency,[1],inactive
same,Potency,[2],inactive
same,Potency,[3],inactive
same,Potency,[4],inactive
same,Potency,[5],inactive
same,Potency,[6],inactive
same,outcome,[7],inactive
same,outcome,[8],inactive
same,Potency,[9],inactive
same,outcome,[10],inactive
same,outcome,[11],inactive
same,Potency,[12],inactive
same,outcome,[13],inactive
same,outcome,[14],inactive
same,outcome,[15],inactive
same,outcome,[18],inactive
same,outcome,[16],inactive
same,outcome,[19],inactive
same,Potency,[17],inactive
same,Potency,[20],inactive
C(/C=C/C=C/Nc1ccccc1)=Nc1ccccc1,Potency,[1],inactive
same,Potency,[2],inactive
same,Potency,[3],inactive
same,Potency,[4],inactive
same,Potency,[5],inactive
same,Potency,[6],inactive
same,outcome,[8],inactive
same,Potency,[9],inactive
same,outcome,[10],inactive
same,outcome,[11],inactive
same,Potency,[12],inactive
same,outcome,[13],inactive
same,outcome,[14],inactive
same,outcome,[15],inactive
same,outcome,[18],inactive
same,outcome,[16],inactive
same,outcome,[19],inactive
C[C@H]1C[C@H]2[C@@H]3CCC4=CC(=O)C=C[C@]4(C)[C@@]3(F)[C@@H](O)C[C@]2(C)[C@@]1(O)C(=O)COP(=O)(O)O,Potency,[1],inactive
same,Potency,[2],inactive
same,Potency,[3],inactive
same,Potency,[4],inactive
same,Potency,[5],inactive
same,Potency,[6],inactive
same,outcome,[7],inactive
same,outcome,[8],inactive
same,Potency,[9],inactive
same,outcome,[10],inactive
same,outcome,[11],inactive
same,Potency,[12],inactive
same,outcome,[13],inactive
same,outcome,[14],inactive
same,outcome,[15],inactive
same,outcome,[18],inactive
same,outcome,[16],inactive
same,outcome,[19],inactive
O=C1OC(=O)C2CC=CCC12 (stereo not drawn),Potency,[1],inactive
same,Potency,[2],inactive
same,Potency,[3],inactive
same,Potency,[4],inactive
same,Potency,[5],inactive
same,Potency,[6],inactive
same,outcome,[8],inactive
same,Potency,[9],inactive
same,outcome,[10],inactive
same,outcome,[11],inactive
same,Potency,[12],inactive
same,outcome,[13],inactive
same,outcome,[14],inactive
same,outcome,[15],inactive
same,outcome,[18],inactive
same,outcome,[16],inactive
same,outcome,[19],inactive
same,Potency,[17],inactive
same,Potency,[20],inactive
CC1=CC(=C(c2ccc(N)cc2)c2ccc(N)cc2)C=CC1=N,activation,[1],-1.72% [at 8.3 µM]
same,Potency,[2],inactive
same,Potency,[3],inactive
same,Potency,[4],11.9 µM (active)
same,"activity, negative = cytotoxicity",[4],-19.8% [at 8.08 µM]
same,Potency,[6],221 nM (active) and 55 nM (active)
same,outcome,[7],inactive
same,outcome,[8],inactive
same,Potency,[9],inactive
same,outcome,[10],inactive
same,outcome,[11],inactive
same,Potency,[12],inactive
same,outcome,[13],inactive
same,outcome,[14],inactive
same,outcome,[15],inactive
same,outcome,[16],inactive
same,outcome,[19],inactive
O=C1C=CCCC1,Potency,[1],inactive
same,Potency,[2],inactive
same,Potency,[3],inactive
same,Potency,[4],inactive
same,Potency,[5],inactive
same,Potency,[6],inactive
same,outcome,[7],inactive
same,outcome,[8],inactive
same,outcome,[10],inactive
same,outcome,[11],inactive
same,Potency,[12],inactive
same,outcome,[13],inactive
same,outcome,[14],inactive
same,outcome,[15],inactive
same,outcome,[18],inactive
same,outcome,[16],inactive
same,outcome,[19],inactive
